Screening results (PubChem BioAssay)
Only some compounds are listed: those with a hit (about 0.9% of all), similar ones and a draw of the others.
APE1 inh-1: qHTS Assay for Inhibitors of the Human Apurinic/apyrimidinic Endonuclease 1 (APE1); Potency, µM (series often up to 65.8 µM), most hits filed as inhibitors; actives 0.35% (n = 350,000); recombinant APE1, TAMRA/BHQ-2 abasic DNA cleavage fluorescence; DNA repair nuclease/redox regulator APEX1 (Homo sapiens), P27695; further: nearly all actives have a fitted effect of over 55% in size
Target sequence (P27695 whole entry, looked up): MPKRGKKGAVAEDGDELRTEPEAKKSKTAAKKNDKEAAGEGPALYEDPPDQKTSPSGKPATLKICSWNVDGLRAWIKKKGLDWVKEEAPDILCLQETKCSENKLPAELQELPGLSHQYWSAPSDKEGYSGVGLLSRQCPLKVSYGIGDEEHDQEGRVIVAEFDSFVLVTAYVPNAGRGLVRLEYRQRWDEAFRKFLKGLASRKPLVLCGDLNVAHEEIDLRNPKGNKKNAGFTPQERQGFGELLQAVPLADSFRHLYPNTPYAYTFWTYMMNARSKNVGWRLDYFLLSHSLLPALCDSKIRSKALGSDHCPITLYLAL
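Kinetic fluorescence read (525 ex/598 em nm, three reads 60 s apart) of AP-site incision; signal = third minus first read. Enzyme 0.75 nM, dual-labelled THF duplex 50 nM, compound preincubation 15 min RT.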
TexasRed fluor: Total Fluorescence Counterscreen for Inhibitors of the Interaction of Thyroid Hormone Receptor and Steroid Receptor Coregulator 2. TRb/SRC2 Texas Red total fluorescence interference. Potency, µM (top dose mostly 106 µM). actives 0.29% (n = 280,000); active means well fitted curve in either direction with a large enough effect; inconclusive means small, poorly fitted or top-dose-only effect
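Human TRb ligand-binding domain at 0.6 uM with 20 nM Texas Red SRC2 peptide in Tris buffer containing 1 uM T3 and 5% DMSO, incubated with compound 5 h at ambient temperature. Total fluorescence (555/632 nm) calculated as parallel + 2 × perpendicular.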
TRb SRC2 PPI: qHTS for Inhibitors of the Interaction of Thyroid Hormone Receptor and Steroid Receptor Coregulator 2; Potency, µM (series often up to 106 µM), usual class: inhibitors; AID 1469, 2008; TRbeta-SRC2 peptide binding, fluorescence polarization; receptor liganded with 1 µM T3; Thyroid hormone receptor beta (Homo sapiens), P10828; actives 0.065% (n = 280,000); further: nearly all actives have a fitted effect of over 50% in size
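Quantitative HTS by FP: 0.6 uM TRb LBD, 20 nM labeled SRC2 20-mer, 1 uM T3, 5% DMSO; 5 hr ambient incubation; % activity per concentration and potencies from concentration series.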
RECQ1 inh-1: qHTS Assay for Inhibitors of RecQ-Like Dna Helicase 1 (RECQ1); AID 2549, 2010; ATP-dependent DNA helicase Q1 (Homo sapiens), P46063; actives 0.54% (n = 240,000); Potency, µM (titrated, usually from 57.3 µM), actives largely listed as inhibitors; RECQ1 DNA unwinding, red fluorescence kinetic read; further: nearly all actives have a fitted effect of over 30% in size
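RECQ1T1 50 nM; forked duplex (20 bp + 30-nt ss tails) 200 nM, ATP 2 mM final; pH 8.0, 2 mM MgCl2, 2.5 ug/ml poly(dI-dC); 15 min compound preincubation; discontinuous kinetic read over 2 h at RT.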
BLM inh-1: qHTS Assay for Inhibitors of Bloom's syndrome helicase (BLM); RecQ-like DNA helicase BLM (Homo sapiens), P54132; recombinant BLM DNA unwinding, fluorescence dequenching; Potency, µM (doses to about 56.1 µM), most hits filed as inhibitors; actives 0.2% (n = 350,000); further: nearly all actives have a fitted effect of over 35% in size
GoLoco inh red: qHTS Assay for Inhibitors of RGS12 GoLoco Motif Activity (Red Fluorophore). Gai1:RGS12 GoLoco peptide FP, rhodamine, 10 min. actives 0.44% (n = 230,000). Potency, µM (titrated, usually from 61.6 µM), usual class: inhibitors; active means well fitted inhibition curve with a large enough effect, not every such curve was filed as active; inactive means no such curve, though single readings can be large or run the other way; further: nearly all actives have a fitted effect of over 30% in size
Target sequence (P63096 whole entry, looked up): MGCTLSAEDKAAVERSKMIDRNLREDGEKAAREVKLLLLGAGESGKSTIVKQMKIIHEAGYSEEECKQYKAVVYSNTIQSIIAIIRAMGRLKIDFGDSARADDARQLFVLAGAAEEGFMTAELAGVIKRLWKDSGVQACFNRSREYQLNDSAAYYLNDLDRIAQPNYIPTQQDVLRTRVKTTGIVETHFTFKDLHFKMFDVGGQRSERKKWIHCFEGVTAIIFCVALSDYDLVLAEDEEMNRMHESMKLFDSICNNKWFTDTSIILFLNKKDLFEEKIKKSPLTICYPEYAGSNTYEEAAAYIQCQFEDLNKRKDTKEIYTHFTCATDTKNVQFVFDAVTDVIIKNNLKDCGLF
DNA dye displace: Counterscreen for APE1 Inhibitors: Fluorescent Dye Displacement Assay. shares compounds with APE1 inh-1. DNA fluorescent dye displacement counterscreen, fluorescence. Potency, µM (highest dose often 28.5 µM), usual class: inhibitors. actives 7% (n = 480). AID 2564, 2010;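 further: loss of thiazole orange fluorescence as the dye is displaced from duplex DNA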
Endo IV inh: Counterscreen for APE1 Inhibitors: qHTS Assay for Inhibitors of Endonuclease IV | AID 2565, 2010 | shares compounds with APE1 inh-1 | Potency, µM (titrated, usually from 27.1 µM), hits mostly inhibitors | E. coli Endo IV, fluorogenic AP-site DNA cleavage | actives 4% (n = 560)
APE1 inh-2: Confirmation qHTS Assay for Inhibitors of the Human Apurinic/apyrimidinic Endonuclease 1 (APE1); purified APE1, fluorogenic abasic-site DNA cleavage; actives 44% (n = 750); shares compounds with APE1 inh-1; Potency, µM (top dose mostly 57.1 µM), most hits filed as inhibitors; further: nearly all actives have a fitted effect of over 30% in size
APE1 FP: qHTS FP-Based Assay for Inhibitors of the Human Apurinic/apyrimidinic Endonuclease 1 (APE1) | shares compounds with APE1 inh-1 | APE1 binding to TAMRA-labelled double-stranded DNA, fluorescence polarization displacement | Potency, µM (doses to about 28.5 µM), actives largely listed as inhibitors | actives 7% (n = 480) | AID 2573, 2010
BLM inh-2: qHTS Confirmation Assay for Inhibitors of Bloom's syndrome helicase (BLM) | BLM DNA unwinding, fluorescence quenching, biochemical | Potency, µM, most hits filed as inhibitors | actives 40% (n = 220) | shares compounds with BLM inh-1;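 further: strand separation dequenches TAMRA so unwinding raises red fluorescence; series mostly up to about 69 µM; nearly all actives have a fitted effect of over 45% in size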
RECQ1 conf: Confirmation qHTS Assay for Inhibitors of RecQ-Like Dna Helicase 1 (RECQ1); AID 2708, 2010; Potency, µM (doses to about 229 µM), most hits filed as inhibitors; actives 28% (n = 610); shares compounds with RECQ1 inh-1; RECQ1 helicase DNA unwinding, fluorescence; further: nearly all actives have a fitted effect of over 45% in size
RECQ1 ADP FP: Counterscreen for RECQ1 Inhibitors: ADP Fluorescence Polarization Displacement Assay | Potency, µM (doses to about 228 µM), hits mostly inhibitors | actives 27% (n = 530) | ADP fluorescence polarization displacement counterscreen | shares compounds with RECQ1 inh-1; further: nearly all actives have a fitted effect of over 45% in size
RECQ1 inh-2: Confirmation qHTS Assay for Inhibitors of RecQ-Like Dna Helicase 1 (RECQ1) - Round 2 Cherry Picks; shares compounds with RECQ1 inh-1; recombinant RECQ1 DNA unwinding, red fluorescence; Potency, µM (series often up to 119 µM), actives largely listed as inhibitors; actives 15% (n = 1,100); further: nearly all actives have a fitted effect of over 50% in size
Of the large screens only hits and unclear results are named; the others gave an inactive call (follow-up assays come after a bar, where shown); [ ] = remark or other dose. Unless noted, the call rests on the fitted dose curve; in most records, active means well fitted curve in the direction sought with a large enough effect; inconclusive means small, poorly fitted or top-dose-only effect, or another doubt; inactive means no such curve, though single readings can be large; an effect the other way counts as inactive or inconclusive.

COc1ccc(NC(=O)Cc2cccs2)c(OC)c1	none
Cc1nc(NC2CCCCC2)c2nc(-c3ccccc3)n(CCCN3CCCCC3C)c2n1 (stereo unspecified)	none
Cn1c(SCC(=O)Nc2ccc3nc(SCC(=O)N4CCCC4)sc3c2)nnc1-c1ccc(N)cc1	APE1 inh-1 10µM, RECQ1 inh-1 0.63µM | APE1 inh-2 inconclusive | RECQ1 conf 7.1µM | RECQ1 ADP FP inconclusive | RECQ1 inh-2 inconclusive
COc1ccccc1C(=O)Nc1ccc(-c2nnc(SCC(=O)O)n2C)cc1	none | RECQ1 conf inactive | RECQ1 ADP FP inactive
CC(=O)NC1=NC(=O)/C(=C/c2cc(C)n(-c3cccc(C(=O)O)c3)c2C)S1	APE1 inh-1 3.5µM, RECQ1 inh-1 inconclusive | DNA dye displace inactive | Endo IV inh inactive | APE1 inh-2 4.5µM | APE1 FP inconclusive | RECQ1 inh-2 20µM
Cc1ccc(CN(Cc2cccn2-c2nnc(N3CCCC3=O)s2)C(=O)Nc2cc(C)cc(C)c2)cc1	none (no result: APE1 inh-1, RECQ1 inh-1, GoLoco inh red)
O=C1N=C(N2CCN(c3ccccc3)CC2)S/C1=C\c1ccco1	APE1 inh-1 inconclusive
Cc1ccc(-c2cc(-c3ccco3)c(C#N)c(=O)[nH]2)cc1	APE1 inh-1 35.5µM, RECQ1 inh-1 inconclusive, BLM inh-1 25.1µM | DNA dye displace inactive | Endo IV inh inactive | APE1 inh-2 inconclusive | APE1 FP inconclusive
O=C(O)CN1C(=O)/C(=C/C=C/c2ccccc2)SC1=S	none
COC(=O)c1cc(Nc2nc3ccccc3nc2NS(=O)(=O)c2ccc(C)cc2)ccc1Cl	none (no result: APE1 inh-1, RECQ1 inh-1, GoLoco inh red)
O=c1nc2s/c(=C\c3ccco3)c(=O)n2nc1Cc1ccc(F)cc1	APE1 inh-1 7.9µM, RECQ1 inh-1 22µM | DNA dye displace inconclusive | Endo IV inh inactive | APE1 inh-2 7.1µM | APE1 FP inconclusive | RECQ1 conf 56µM | RECQ1 ADP FP inconclusive | RECQ1 inh-2 inconclusive
Cc1ccc(/C=c2\sc3nc(-c4ccco4)nn3c2=O)o1	APE1 inh-1 5.62µM, BLM inh-1 25.1µM | DNA dye displace inconclusive | Endo IV inh inactive | APE1 inh-2 7.94µM | APE1 FP inactive | BLM inh-2 inactive
O=C(O)CSc1cc(C(=O)c2ccccc2O)cn2c(=O)c3c4c(sc3nc12)CCCC4	APE1 inh-1 inconclusive, BLM inh-1 25.1µM | DNA dye displace inactive | Endo IV inh inconclusive | APE1 inh-2 3.98µM | APE1 FP inconclusive | BLM inh-2 32.4µM
N#Cc1c(-c2ccc(OCCOCCOCCN)cc2)no[n+]1[O-]	none (no result: TexasRed fluor, TRb SRC2 PPI, RECQ1 inh-1, BLM inh-1, GoLoco inh red)
N#C/C(=C/c1cccn1-c1cccc(C(=O)O)c1)c1ccc(Cl)cc1	APE1 inh-1 11.2µM, RECQ1 inh-1 inconclusive | DNA dye displace inconclusive | Endo IV inh inactive | APE1 inh-2 5.01µM | APE1 FP inactive | RECQ1 inh-2 44.7µM
CCC1=NN2C(=N)/C(=C\c3ccc(OCc4cc(=O)n5nc(CC)sc5n4)c(OC)c3)C(=O)N=C2S1	APE1 inh-1 inconclusive, RECQ1 inh-1 7.1µM, BLM inh-1 14µM | APE1 inh-2 32µM | RECQ1 inh-2 inconclusive
CC[C@@H](CO)NCCN[C@@H](CC)CO	none (no result: TexasRed fluor, TRb SRC2 PPI, RECQ1 inh-1, BLM inh-1, GoLoco inh red)
O=C(O)C1=CC(=C(c2ccc(O)c(C(=O)O)c2)c2ccc(O)c(C(=O)O)c2)C=CC1=O	APE1 inh-1 0.0067µM, TexasRed fluor inconclusive, TRb SRC2 PPI inconclusive, RECQ1 inh-1 0.282µM, BLM inh-1 2.82µM, GoLoco inh red 2.82µM | Endo IV inh 2.24µM | APE1 inh-2 0.0562µM | BLM inh-2 10.8µM | RECQ1 conf 0.257µM | RECQ1 ADP FP inactive[25.6 µM]
CCc1cc(=O)oc2cc(C)c(CN3CCCC3)c(O)c12	APE1 inh-1 12.6µM, TexasRed fluor inconclusive, TRb SRC2 PPI inconclusive, RECQ1 inh-1 7.08µM, BLM inh-1 11.2µM (no result: GoLoco inh red) | DNA dye displace inactive | Endo IV inh inactive | APE1 inh-2 inconclusive | APE1 FP inconclusive | BLM inh-2 inconclusive | RECQ1 conf 50.1µM | RECQ1 ADP FP inactive | RECQ1 inh-2 inconclusive
